Screening results (PubChem BioAssay)
Hits are enriched below; roughly 0.89% of the tested compounds scored in any of these assays.
LAP4-GFP MLPCN: modulators of TOR pathway LAP4-GFP in S. cerevisiae; S. cerevisiae LAP4-GFP multiplex, flow cytometry GFP, 3 h; median GFP as percent of DMSO wells; GFP response vs DMSO, % at 10 µM; actives 0.34% (n = 320,000);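 active = GFP response vs DMSO above a set limit, about the screen mean plus 3 SD, cut at about 150% in these data; inconclusive = under 70 cell events counted for the yeast strain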
RPL19A TOR yeast: modulators of TOR pathway RPL19A-GFP in S. cerevisiae. S. cerevisiae RPL19A-GFP strain, flow cytometry, 3 h; stronger effect = lower value. percent response vs DMSO, % at 10 µM. actives 0.3% (n = 330,000). AID 2025;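 active = percent response vs DMSO below 50%; inconclusive = fewer than 70 events counted for the yeast strain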;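 note: median channel GFP fluorescence of the barcoded RPL19A-GFP strain; lower means less RPL19A-GFP as with rapamycin TOR inhibition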
CIT2-GFP yeast: yeast TOR pathway CIT2-GFP modulation; S. cerevisiae CIT2-GFP strain, flow cytometry, 3 h; 100 means same as DMSO wells; actives 0.065% (n = 320,000); GFP response vs DMSO, % at 10 µM;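 active = GFP response relative to DMSO above a set limit, near the screen mean plus 3 SD, cut at about 150% in these data; inconclusive = Fewer than 70 cells measured for a yeast strain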;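 note: ratio of well median GFP fluorescence to mean of DMSO wells on the plate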
MEP2 TOR yeast: modulators of TOR pathway MEP2-GFP in S. cerevisiae. S. cerevisiae MEP2-GFP strain, flow cytometry GFP, 3 h; 100% = DMSO control level. actives 0.51% (n = 330,000). GFP response vs DMSO, % at 10 µM;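 active = GFP response versus DMSO above a set limit, roughly screen mean plus 3 SD, cut at about 180% in these data; inconclusive = fewer than 70 cells counted for a yeast strain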;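 note: median GFP fluorescence of the barcode-gated MEP2-GFP cells per well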
AGP1 TOR yeast: modulators of TOR pathway AGP1-GFP in S. cerevisiae; AID 2066; S. cerevisiae AGP1-GFP multiplex flow cytometry, 3 h; GFP as percent of DMSO wells; GFP response vs DMSO, % at 10 µM; actives 0.02% (n = 320,000);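 active = GFP response relative to DMSO above a set limit, near screen average plus 3 SD, cut at about 150% in these data; inconclusive = fewer than 70 cells counted for the yeast strain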;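 note: median GFP channel fluorescence of the gated AGP1 strain per well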
Of the large screens only hits and unclear results are named; the others gave an inactive call; [ ] = remark or other dose.

COc1ccc(NC(=O)C/C(C)=N/NC(=O)c2ccco2)c([N+](=O)[O-])c1	CIT2-GFP yeast inconclusive, MEP2 TOR yeast 396[may fluoresce violet], AGP1 TOR yeast inconclusive
CCN(CC)CCn1c(N)nc2ccccc21	CIT2-GFP yeast inconclusive, MEP2 TOR yeast 317[may fluoresce violet]
O=C(O)Cc1ccc(C(=O)c2ccc(Cl)cc2Cl)s1	none
CS/C(=N\S(=O)(=O)c1ccc(Cl)cc1)c1ccccc1	none
O=C(O)c1ccccc1OCCOCCOc1ccccc1C(=O)O	RPL19A TOR yeast 44[may fluoresce violet], CIT2-GFP yeast inconclusive
COc1cccc(OCc2nnc(SCC(=O)NNC(=O)C3CCCCC3)n2C)c1	none
Cc1cccc(C2=NC(C(F)(F)F)(C(F)(F)F)c3c(n(-c4ccc(F)cc4)c(=O)[nH]c3=O)N2)c1	CIT2-GFP yeast inconclusive, MEP2 TOR yeast 222[may fluoresce violet], AGP1 TOR yeast inconclusive
Cc1onc(-c2ccccc2)c1C(=O)NC(=S)NNC(=O)c1ccco1	LAP4-GFP MLPCN 158
O=S(=O)(NCCc1ccccc1)c1ccc(Br)s1	none
O=C1/C(=C2/NCCN2C2CC(=O)N(c3ccccc3)C2=O)CC/C1=C\c1ccccc1 (stereo not given)	none
CC(C)c1cc(-c2cc(-c3ccc(Cl)cc3)on2)nc(NCC2CC2)n1	none
Cc1ccc(-n2c(N)c(C(=O)Nc3c(C)n(C)n(-c4ccccc4)c3=O)c3nc4ccccc4nc32)cc1C	none
COc1ccc(-c2nn(-c3ccccc3)cc2C(=O)N/N=C/c2ccc([N+](=O)[O-])o2)cc1	LAP4-GFP MLPCN 181, CIT2-GFP yeast 228, MEP2 TOR yeast 204
Cc1nnc(SCCn2c(N3CCN(C)CC3)nc3c2c(=O)[nH]c(=O)n3C)s1	CIT2-GFP yeast inconclusive, MEP2 TOR yeast 184[may fluoresce violet]
S=C(Nc1cccnc1)NC1CCCC1	none
CC(=O)Nc1ccc(NC(=O)c2ccccc2F)cc1	CIT2-GFP yeast inconclusive, MEP2 TOR yeast 177
Cc1cccc(C)c1NC(=O)CSc1nc(C)c(CC(=O)c2ccc(Br)cc2)c(C)c1C#N	CIT2-GFP yeast inconclusive, MEP2 TOR yeast 228[may fluoresce violet]
COc1ccccc1NC(=O)c1ccc(-n2ccnc2)c([N+](=O)[O-])c1	CIT2-GFP yeast inconclusive, MEP2 TOR yeast 206[may fluoresce violet], AGP1 TOR yeast inconclusive
O=[N+]([O-])c1ccc(N2N=C(c3ccco3)CC2c2ccccc2)cc1 (stereo not given)	CIT2-GFP yeast 223
COc1ccccc1CNC(=O)CS(=O)Cc1nc(-c2ccc(OC)c(OC)c2)oc1C (stereo not given)	RPL19A TOR yeast 44
CC(=O)c1sc2nc(C)c3c(c2c1N)CCCC3	LAP4-GFP MLPCN 167
O=C(NC(Cc1ccccc1)C(=O)O)/C(=C/c1ccc(Cl)cc1)NC(=O)c1ccccc1 (stereo not given)	none
CCCc1cc(-n2ccnc2C)n2c(nc3ccccc32)c1C#N	none
Oc1c(C(c2ccccn2)N2CCC(Cc3ccccc3)CC2)cc(Cl)c2cccnc12 (stereo not given)	LAP4-GFP MLPCN 169[may fluoresce violet], RPL19A TOR yeast 45[may fluoresce violet], CIT2-GFP yeast inconclusive, MEP2 TOR yeast 299[may fluoresce violet], AGP1 TOR yeast inconclusive
CCC1CCCCN1CCCNC(=O)c1nn(C)c2c1CS(=O)(=O)c1ccccc1-2 (stereo not given)	none
COc1c(O)c(=O)n2c3ccccc3c3ccnc1c32	RPL19A TOR yeast 24[may fluoresce violet], CIT2-GFP yeast inconclusive, MEP2 TOR yeast 211[may fluoresce violet]
CN(/C=C/C(=O)C(F)(F)C(F)(F)F)Cc1ccccc1	none (no result: CIT2-GFP yeast)
CN1CCN(C(=O)/C(=C\c2cccs2)NC(=O)c2ccccc2)CC1	none
CCCCCn1c(CNC(=O)COC)nc2ccccc21	RPL19A TOR yeast 20[may fluoresce violet], CIT2-GFP yeast inconclusive, MEP2 TOR yeast 191[may fluoresce violet], AGP1 TOR yeast inconclusive
COc1ccccc1NC(=S)NNC(=O)c1ccncc1	CIT2-GFP yeast inconclusive, MEP2 TOR yeast 191[may fluoresce violet]
Cc1nc(C)c(CCNC(=O)c2ccc(C(F)(F)F)cc2)s1	none
Oc1c(C(Nc2ccccn2)c2cccnc2)cc(Cl)c2cccnc12 (stereo not given)	none
Cc1ccc2c(COC(=O)c3ccccc3F)cc(=O)oc2c1	CIT2-GFP yeast inconclusive, MEP2 TOR yeast 413[may fluoresce violet], AGP1 TOR yeast inconclusive
COc1ccc(N2CCN(C(=O)NC(=O)c3ccc(Cl)cc3)CC2)cc1	none
O=C(CN1CCN(Cc2ccccc2Cl)C1=O)NC1CCCCCCC1	MEP2 TOR yeast 208 (no result: RPL19A TOR yeast)
Cc1cc(C)c2c(CN3CCN(Cc4ccc5c(c4)OCO5)CC3)cc(=O)oc2c1C	CIT2-GFP yeast inconclusive, MEP2 TOR yeast 255[may fluoresce violet] (no result: RPL19A TOR yeast)
COc1ccc(CNS(=O)(=O)c2c(C)[nH]c(C)c2C(=O)N2CCCCC2)cc1	none
CCn1cc(Br)c(C(=O)N(C)Cc2ccccc2)n1	none
CCCCN(C)C(=O)c1nc2ccccn2c1CN(C)Cc1csc(C)n1	none
COc1ccc(CNC(=O)C2CCN(S(=O)(=O)c3cccc4nsnc34)CC2)cc1	RPL19A TOR yeast 15[may fluoresce violet], CIT2-GFP yeast inconclusive, AGP1 TOR yeast inconclusive
CC(=O)c1sc(C(C)(C)C)cc1NC(=O)CCC(=O)O	none
COC(=O)CNC(=O)C1CCN(S(=O)(=O)c2cccc3nsnc23)CC1	RPL19A TOR yeast 20[may fluoresce violet], CIT2-GFP yeast inconclusive, AGP1 TOR yeast inconclusive
O=C(COc1ccccc1)NCCSc1ccccc1	none
CC1(C)Cc2cccc(OCC(=O)Nc3ccccc3C(F)(F)F)c2O1	none
O=C(NNC1=NCCC1)c1cccc(Br)c1	LAP4-GFP MLPCN 174
O=C(Nc1c(F)cccc1F)c1ccc(-n2cncn2)nc1	CIT2-GFP yeast inconclusive, MEP2 TOR yeast 233[may fluoresce violet]
Oc1ccc(Cl)cc1/C=N/c1nccs1	none
Cc1ccc(-c2nn(-c3ccccc3)cc2CO)cc1	CIT2-GFP yeast inconclusive, MEP2 TOR yeast 221[may fluoresce violet]
